Laboratory results as given in PubChem BioAssay AID1159580 (chemical genetic matrix, 2015).
Among all 5,500 compounds or so, about 2,000 (36%) were called active. Another 18% or so got no clear call; they are omitted. Cut-off read from the data, not from the text of the source: active = normalized growth mostly below about 0.91 (no sharp cut-off); inconclusive = no clear call, values can overlap the other calls; inactive = mostly above about 0.92. The list shows a part of the results.

Assay: chemical genetic growth profiling, strain panel (AID 1159580);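 note: tested at 20 µM; growth read once vehicle control cultures reached saturation at 30 °C; 1 = growth at the plate median or of vehicle wells; lower values mean less growth of the strain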
Conditions: growth OD
[1] = S. cerevisiae deletion strains, locus YAL013W, strain DEP1, active compounds read low
[2] = S. cerevisiae deletion strains, locus YJR075W, strain HOC1, active compounds read low
[3] = S. cerevisiae deletion strains, locus YMR307W, strain GAS1, active compounds read low
[4] = S. cerevisiae deletion strains, locus YNL322C, strain KRE1, active compounds read low
[5] = S. cerevisiae deletion strains, locus YPL055C, strain LGE1, active compounds read low
[6] = S. cerevisiae deletion strains, locus YPL241C, strain CIN2, active compounds read low

Measured: normalized growth

COC(=O)C1OC(=O)C2OC23C1(C)CCC1C2(C)C(OC(C)=O)CC(OC(C)=O)C(C)(C)C2CC(=O)C13C (stereo not given)
inactive: [1] 1.02 | S. cerevisiae deletion strains, locus YBR021W, strain FUR4, active compounds read low 0.914 | S. cerevisiae deletion strains, locus YBR229C, strain ROT2, active compounds read low 1 | S. cerevisiae deletion strains, locus YCL029C, strain bik1, active compounds read low 0.987 | S. cerevisiae deletion strains, locus YDL035C, strain GPR1, active compounds read low 1 | S. cerevisiae deletion strains, locus YDL074C, strain BRE1, active compounds read low 1.03 | S. cerevisiae deletion strains, locus YDL101C, strain DUN1, active compounds read low 0.997 | S. cerevisiae deletion strains, locus YDL134C, strain PPH21, active compounds read low 0.998 | S. cerevisiae deletion strains, locus YDL185W, strain tfp1, active compounds read low 0.962 | S. cerevisiae deletion strains, locus YDL192W, strain arf1, active compounds read low 0.988 | S. cerevisiae deletion strains, locus YDR101C, strain arx1, active compounds read low 0.999 | S. cerevisiae deletion strains, locus YDR150W, strain NUM1, active compounds read low 0.969 | S. cerevisiae deletion strains, locus YDR162C, strain NBP2, active compounds read low 1.01 | S. cerevisiae deletion strains, locus YDR318W, strain mcm21, active compounds read low 0.988 | S. cerevisiae deletion strains, locus YDR388W, active compounds read low 1 | S. cerevisiae deletion strains, locus YDR502C, strain sam2, active compounds read low 0.996 | S. cerevisiae deletion strains, locus YEL061C, strain CIN8, active compounds read low 1 | S. cerevisiae deletion strains, locus YER110C, active compounds read low 0.985 | S. cerevisiae deletion strains, locus YER155C, strain BEM2, active compounds read low 0.929 | S. cerevisiae deletion strains, locus YER167W, strain BCK2, active compounds read low 0.984 | S. cerevisiae deletion strains, locus YGL078C, strain dbp3, active compounds read low 0.979 | S. cerevisiae deletion strains, locus YGL086W, strain mad1, active compounds read low 0.982 | S. cerevisiae deletion strains, locus YGL248W, strain PDE1, active compounds read low 0.983 | S. cerevisiae deletion strains, locus YGR078C, strain PAC10, active compounds read low 1 | S. cerevisiae deletion strains, locus YGR135W, strain pre9, active compounds read low 0.997 | S. cerevisiae deletion strains, locus YGR229C, strain SMI1, active compounds read low 1 | S. cerevisiae deletion strains, locus YGR252W, strain gcn5, active compounds read low 1.01 | S. cerevisiae deletion strains, locus YHR030C, strain SLT2, active compounds read low 0.997 | S. cerevisiae deletion strains, locus YHR079C, strain IRE1 (second series), active compounds read low 0.998 | S. cerevisiae deletion strains, locus YHR094C, strain hxt1, active compounds read low 0.972 | S. cerevisiae deletion strains, locus YHR129C, strain ARP1, active compounds read low 1 | S. cerevisiae deletion strains, locus YHR200W, strain rpn10, active compounds read low 0.985 | S. cerevisiae deletion strains, locus YIL066C, strain RNR3, active compounds read low 1 | S. cerevisiae deletion strains, locus YIL073C, strain SPO22, active compounds read low 0.883 | S. cerevisiae deletion strains, locus YIL125W, strain kgd1, active compounds read low 1 | S. cerevisiae deletion strains, locus YIR030C, strain dcg1, active compounds read low 0.998 | S. cerevisiae deletion strains, locus YJL095W, strain BCK1, active compounds read low 1.05 | S. cerevisiae deletion strains, locus YJL134W, strain LCB3, active compounds read low 0.994 | S. cerevisiae deletion strains, locus YJL168C, strain set2, active compounds read low 1 | S. cerevisiae deletion strains, locus YJL187C, strain SWE1 (second series), active compounds read low 0.996 | S. cerevisiae deletion strains, locus YJR043C, strain POL32, active compounds read low 0.984 | [2] 1.01 | S. cerevisiae deletion strains, locus YKL009W, strain mrt4, active compounds read low 0.967 | S. cerevisiae deletion strains, locus YKL068W, active compounds read low 0.983 | S. cerevisiae deletion strains, locus YKL085W, strain MDH1 (second series), active compounds read low 0.984 | S. cerevisiae deletion strains, locus YKL085W, strain MDH1, active compounds read low 0.984 | S. cerevisiae deletion strains, locus YKL190W, strain CNB1, active compounds read low 1 | S. cerevisiae deletion strains, locus YKR001C, strain vps1, active compounds read low 0.983 | S. cerevisiae deletion strains, locus YLR039C, strain RIC1, active compounds read low 0.963 | S. cerevisiae deletion strains, locus YLR058C, strain SHM2, active compounds read low 1 | S. cerevisiae deletion strains, locus YLR102C, strain apc9, active compounds read low 0.996 | S. cerevisiae deletion strains, locus YLR262C, strain YPT6, active compounds read low 0.966 | S. cerevisiae deletion strains, locus YLR268W, strain sec22, active compounds read low 0.996 | S. cerevisiae deletion strains, locus YLR330W, strain CHS5, active compounds read low 0.995 | S. cerevisiae deletion strains, locus YLR342W, strain FKS1 (second series), active compounds read low 0.985 | S. cerevisiae deletion strains, locus YLR371W, strain rom2, active compounds read low 0.981 | S. cerevisiae deletion strains, locus YLR418C, strain cdc73, active compounds read low 1.05 | S. cerevisiae deletion strains, locus YML016C, strain PPZ1, active compounds read low 0.997 | S. cerevisiae deletion strains, locus YML032C, strain rad52, active compounds read low 0.977 | S. cerevisiae deletion strains, locus YML124C, strain tub3, active compounds read low 0.992 | S. cerevisiae deletion strains, locus YMR078C, strain ctf18, active compounds read low 0.992 | S. cerevisiae deletion strains, locus YMR223W, strain ubp8, active compounds read low 0.974 | S. cerevisiae deletion strains, locus YMR263W, strain SAP30, active compounds read low 0.994 | [3] 1 | S. cerevisiae deletion strains, locus YNL067W, strain RPL9B, active compounds read low 0.994 | S. cerevisiae deletion strains, locus YNL128W, strain TEP1, active compounds read low 1.02 | S. cerevisiae deletion strains, locus YNL153C, strain GIM3, active compounds read low 1 | S. cerevisiae deletion strains, locus YNL233W, strain BNI4, active compounds read low 1.01 | S. cerevisiae deletion strains, locus YNL250W, strain rad50, active compounds read low 0.987 | S. cerevisiae deletion strains, locus YNL271C, strain bni1, active compounds read low 0.995 | S. cerevisiae deletion strains, locus YNL298W, strain CLA4, active compounds read low 0.985 | S. cerevisiae deletion strains, locus YNL307C, strain MCK1, active compounds read low 0.988 | [4] 1.01 | S. cerevisiae deletion strains, locus YNR052C, strain pop2, active compounds read low 0.986 | S. cerevisiae deletion strains, locus YOL006C, strain TOP1, active compounds read low 1.04 | S. cerevisiae deletion strains, locus YOL012C, strain htz1 0.841 | S. cerevisiae deletion strains, locus YOL147C, strain pex11, active compounds read low 0.99 | S. cerevisiae deletion strains, locus YOR061W, strain CKA2, active compounds read low 1 | S. cerevisiae deletion strains, locus YOR069W, strain VPS5, active compounds read low 0.996 | S. cerevisiae deletion strains, locus YOR136W, strain idh2, active compounds read low 0.985 | S. cerevisiae deletion strains, locus YOR144C, strain elg1, active compounds read low 0.993 | S. cerevisiae deletion strains, locus YOR184W, strain ser1, active compounds read low 0.966 | S. cerevisiae deletion strains, locus YOR316C, strain cot1, active compounds read low 0.987 | [5] 1 | [6] 0.998 | S. cerevisiae deletion strains, locus YPR119W, strain clb2, active compounds read low 0.996 | S. cerevisiae deletion strains, locus YPR141C, strain kar3, active compounds read low 0.975 | S. cerevisiae deletion strains, locus YPR163C, strain tif3, active compounds read low 0.991 | S. cerevisiae deletion strains, locus YPR167C, strain met16, active compounds read low 0.995 | S. cerevisiae deletion strains, strain wtn01, active compounds read low 0.997 | S. cerevisiae strains, strain wild type, active compounds read low 0.983

CCN(CC)C(=O)N[C@H]1C=C2c3cccc4[nH]cc(c34)C[C@H]2N(C)C1
inactive: [1] 1.01 | S. cerevisiae deletion strains, locus YAL040C, strain CLN3, active compounds read low 0.999 | S. cerevisiae deletion strains, locus YCL061C, strain MRC1 (second series), active compounds read low 1.01 | S. cerevisiae deletion strains, locus YDR363W, strain ESC2, active compounds read low 1.03 | S. cerevisiae deletion strains, locus YER002W, strain NOP16, active compounds read low 1.01 | [2] 1.02 | [3] 1.01 | S. cerevisiae deletion strains, locus YNL175C, strain NOP13, active compounds read low 0.996 | S. cerevisiae deletion strains, locus YNL197C, strain WHI3, active compounds read low 1.01 | S. cerevisiae deletion strains, locus YNL224C, strain SQS1, active compounds read low 1.02 | [4] 1.01 | S. cerevisiae deletion strains, locus YOR083W, strain WHI5 (second series), active compounds read low 0.999 | [5] 0.998 | [6] 1
